Test results as given in PubChem BioAssay (EPA / NIEHS).
Results filed as inconclusive are left out. The source made the active and inactive calls. The calls were made as follows, unless noted: active = hit-call score of the fitted dose curve at least 0.9, where 1 is the maximum; inconclusive = response in the unintended direction; inactive = score below 0.9.

Experiments:
[1] = Tanguay_ZF_120hpf_TR_legacy: (Legacy) Oregon State University Tanguay Lab 120 Hour Post-fertilization zebrafish Assay for Touch Response (AID 2283667)
Method in brief: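 5D WT embryos; static exposure to 120 hpf, 28C, sealed/dark; DMSO 0.64% v/v final. TR scored present/absent; dead embryos excluded. Pos ctrl 5uM trimethyltin chloride.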

[2] = CCTE_Padilla_ZF_144hpf_TERATOSCORE: (Legacy) CCTE's 144 Hour Post-fertilization zebrafish Assay Teratoscore, Padilla Lab (AID 2283679; active = hit-call score of the fitted dose curve at least 0.9, where 1 is the maximum; inactive = score below 0.9;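 as to AC50: zebrafish embryos with chorions exposed by immersion from 6-8 hpf to 5 dpf with daily renewal; teratogenicity score from eye scoring of death hatching and malformations at 144 hpf; higher score means more developmental defects relative to DMSO baseline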)
Method in brief: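 Larvae scored by eye at 144 hpf for death, hatching and malformations after a day in clean Hanks'. Before that, daily-renewed exposure at 80 uM (0.4% DMSO, 26C) from roughly 6-8 hpf through 5 dpf, 4 embryos per chemical.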

[3] = read-out: glucuronosyltransferase (UGT1A1), UGT1A1 (gene 54658); experiment: CLD_UGT1A1_6hr: CellzDirect (CLD) Gene Expression Assay for glucuronosyltransferase (UGT1A1) at 6 hours (AID 2283672)
Method in brief: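 Primary human hepatocytes from two donor preparations, dosed with fresh solutions in 0.2% DMSO, harvested at 6 h. UGT1A1 mRNA measured by qNPA chemiluminescence; induction fitted upward versus DMSO.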

[4] = read-out: xenobiotic metabolism (CYP1A1), CYP1A1 (gene 1543); experiment: CLD_CYP1A1_24hr: CellzDirect (CLD) Gene Expression Assay for xenobiotic metabolism (CYP1A1) at 24 hours (AID 2283673);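 also: CYP1A1 mRNA level by quantitative nuclease protection with chemiluminescence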
Method in brief: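 Primary human hepatocytes dosed daily with fresh solutions in 0.2% DMSO vehicle. mRNA measured at 24 h by quantitative nuclease protection assay with chemiluminescence; gain-of-signal fit versus DMSO, with morphology-based cytotoxicity flags.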

[5] = read-out: ABC Transporter (ABCB11), ABCB11 (gene 8647); experiment: CLD_ABCB11_6hr: CellzDirect (CLD) Gene Expression Assay for ABC Transporter (ABCB11) at 6 hours (AID 2283675);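 also: hits raise ABCB11 mRNA level so AC50 marks induction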
Method in brief: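 Human primary hepatocytes (two donor preparations) given fresh chemical daily at multiple concentrations, vehicle 0.2% DMSO. ABCB11 mRNA induction measured 6 h after dosing by qNPA chemiluminescence versus DMSO; cytotoxicity annotated from morphology.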

[6] = read-out: Cytochrome P450 3A4 (Homo sapiens) (UniProt P08684); experiment: CLD_CYP3A4_6hr: CellzDirect (CLD) Gene Expression Assay for xenobiotic metabolism (CYP3A4) at 6 hours (AID 2283680)
Method in brief: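 Primary human hepatocytes (two donor preparations) dosed; CYP3A4 mRNA harvested at 6 h and quantified by qNPA chemiluminescence. Gain of signal fitted against 0.2% DMSO vehicle; cytotoxicity flagged by phase-contrast morphology.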

[7] = CLD_ACTIN_24hr: CellzDirect (CLD) Gene Expression Assay for Baseline Control (Actin) at 24 hours (AID 2283670)
Method in brief: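 Primary human hepatocytes dosed over multiple concentrations with 0.2% DMSO vehicle; actin mRNA measured at 24 h by qNPA chemiluminescence. Background control endpoint, fitted as gain of signal versus DMSO.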

[8] = read-out: Cytochrome P450 (CYP24A1_1), CYP24A1 (gene 1591); experiment: LTEA_HepaRG_CYP24A1_1: Life Technologies and Expression Analysis (LTEA) Assay for Cytochrome P450 (CYP24A1_1) using HepaRG (AID 2283671; active = hit-call score of the fitted dose curve at least 0.9, where 1 is the maximum; inactive = score below 0.9); conditions: mRNA level, 48 h; actives raise or lower the signal
Method in brief: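 In this test, gene induction or suppression of CYP24A1 in human HepaRG liver cells is measured by qRT-PCR after 48 h chemical treatment (eight concentrations, maximum 100 uM). Values are fitted bidirectionally relative to DMSO.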

[9] = read-out: alkyl and aryl transferase (GSTA2), GSTA2 (gene 2939); experiment: CLD_GSTA2_6hr: CellzDirect (CLD) Gene Expression Assay for alkyl and aryl transferase (GSTA2) at 6 hours (AID 2283666)
Method in brief: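 Primary human hepatocytes from two donor preparations were dosed daily with fresh compound at multiple concentrations, 0.2% DMSO vehicle. GSTA2 mRNA was measured at 6 hours by qNPA chemiluminescence; induction fitted relative to DMSO, with cytotoxicity flagged morphologically.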

Chain of Cytochrome P450 3A4 (Homo sapiens) (P08684 whole entry, looked up): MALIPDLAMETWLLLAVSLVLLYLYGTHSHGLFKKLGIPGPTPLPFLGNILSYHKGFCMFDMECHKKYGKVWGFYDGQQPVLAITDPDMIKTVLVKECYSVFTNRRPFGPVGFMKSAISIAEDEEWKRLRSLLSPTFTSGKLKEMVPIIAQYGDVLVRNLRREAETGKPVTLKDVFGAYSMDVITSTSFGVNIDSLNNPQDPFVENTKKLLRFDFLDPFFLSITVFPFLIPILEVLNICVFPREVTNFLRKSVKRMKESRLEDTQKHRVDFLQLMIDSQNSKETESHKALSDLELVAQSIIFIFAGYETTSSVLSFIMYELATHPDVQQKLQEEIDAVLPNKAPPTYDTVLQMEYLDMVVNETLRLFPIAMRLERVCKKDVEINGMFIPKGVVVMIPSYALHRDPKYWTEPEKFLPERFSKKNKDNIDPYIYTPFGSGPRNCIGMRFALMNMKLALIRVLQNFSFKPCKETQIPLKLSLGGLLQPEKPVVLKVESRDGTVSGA

## C[C@]12C[C@H](O)[C@H]3[C@@H](CCC4=CC(=O)CC[C@@]43C)[C@@H]1CC[C@@H]2C(=O)CO
[1]
  outcome: inactive
[2]
  outcome: inactive

## CCOC(=O)[C@H](C)Oc1ccc(Oc2nc3ccc(Cl)cc3o2)cc1
[3]
  outcome: inactive
[4]
  outcome: inactive
[5]
  outcome: inactive

## CCOC(=O)c1ccc(O)cc1
[1]
  outcome: inactive
[2]
  AC50: 62.6 µM (active)

## CCCCC(CC)CN1C(=O)C2C3C=CC(C3)C2C1=O (centres undefined)
[1]
  outcome: inactive
[3]
  outcome: inactive
[4]
  AC50: 20 µM (active)
[5]
  outcome: inactive
[2]
  AC50: 13 µM (active)
[6]
  outcome: inactive

## COC(=O)c1ccccc1C(=O)O
[1]
  outcome: inactive
[7]
  outcome: inactive
[8]
  outcome: inactive
[3]
  outcome: inactive
[4]
  AC50: 0.117 µM (active)
[5]
  outcome: inactive
[2]
  outcome: inactive

## COC(=O)c1cccc(C)c1S(=O)(=O)NC(=O)Nc1nc(OCC(F)(F)F)nc(N(C)C)n1
[3]
  outcome: inactive
[4]
  AC50: 5.36 µM (active)
[5]
  outcome: inactive
[2]
  outcome: inactive
[6]
  outcome: inactive

## O=C(c1ccccc1)C1CCCCC1
[1]
  outcome: inactive
[2]
  outcome: inactive

## COC(=O)c1c(Cl)nn(C)c1S(=O)(=O)NC(=O)Nc1nc(OC)cc(OC)n1
[9]
  outcome: inactive
[7]
  outcome: inactive
[3]
  outcome: inactive
[4]
  outcome: inactive
[2]
  AC50: 58.9 µM (active)
[6]
  outcome: inactive

## COc1nc(C)nc(NC(=O)NS(=O)(=O)c2ccccc2OCCCl)n1
[9]
  outcome: inactive
[7]
  outcome: inactive
[3]
  outcome: inactive
[4]
  outcome: inactive
[5]
  outcome: inactive
[2]
  outcome: inactive
[6]
  outcome: inactive

## CCCCCCC(C)OC(=O)COc1nc(F)c(Cl)c(N)c1Cl (centres undefined)
[1]
  outcome: inactive
[7]
  outcome: inactive
[8]
  outcome: inactive
[3]
  outcome: inactive
[4]
  outcome: inactive
[2]
  AC50: 46.9 µM (active)
[6]
  outcome: inactive

## COC(=O)c1ccc(I)cc1S(=O)(=O)NC(=O)Nc1nc(C)nc(OC)n1
[9]
  outcome: inactive
[7]
  outcome: inactive
[3]
  outcome: inactive
[4]
  outcome: inactive
[5]
  outcome: inactive
[2]
  outcome: inactive
[6]
  AC50: 0.348 µM (active)

## CCOC(=O)NCCOc1ccc(Oc2ccccc2)cc1
[1]
  outcome: inactive
[7]
  outcome: inactive
[3]
  outcome: inactive
[4]
  outcome: inactive
[5]
  outcome: inactive
[2]
  AC50: 15.4 µM (active)
[6]
  outcome: inactive

## CCOC(=O)COc1cc(-n2ncc(C(F)(F)F)c(C)c2=O)c(F)cc1Cl
[1]
  outcome: inactive
[7]
  outcome: inactive
[3]
  outcome: inactive
[4]
  outcome: inactive
[2]
  AC50: 0.458 µM (active)
[6]
  AC50: 4.73 µM (active)

## C[C@]12CC[C@@H]3c4ccc(O)cc4C[C@@H](CCCCCCCCCS(=O)CCCC(F)(F)C(F)(F)F)[C@H]3[C@@H]1CC[C@@H]2O (some centres undefined)
[1]
  outcome: inactive
[2]
  outcome: inactive

## COC(=O)c1ccc(CNS(C)(=O)=O)cc1S(=O)(=O)NC(=O)Nc1nc(OC)cc(OC)n1
[7]
  outcome: inactive
[3]
  outcome: inactive
[4]
  outcome: inactive
[2]
  outcome: inactive

## CCCCOC(=O)[C@@H](C)Oc1ccc(Oc2ccc(C(F)(F)F)cn2)cc1
[7]
  outcome: inactive
[3]
  outcome: inactive
[4]
  AC50: 20 µM (active)
[5]
  outcome: inactive
[2]
  AC50: 5.45 µM (active)
[6]
  outcome: inactive

## C#CCOC(=O)[C@@H](C)Oc1ccc(Oc2ncc(Cl)cc2F)cc1
[1]
  outcome: inactive
[3]
  outcome: inactive
[5]
  outcome: inactive
[2]
  AC50: 0.593 µM (active)

## OB(O)O
[1]
  outcome: inactive
[3]
  outcome: inactive
[5]
  outcome: inactive
[2]
  outcome: inactive

## CC1(C)C(C=C(Cl)Cl)C1C(=O)OCc1cccc(Oc2ccccc2)c1 (centres undefined)
[9]
  outcome: inactive
[7]
  outcome: inactive
[3]
  outcome: inactive
[4]
  outcome: inactive
[5]
  outcome: inactive
[2]
  AC50: 3.31 µM (active)
[6]
  outcome: inactive

## COC(=O)CSc1cc(N=c2sc(=O)n3n2CCCC3)c(F)cc1Cl
[1]
  outcome: inactive
[3]
  outcome: inactive
[4]
  outcome: inactive
[2]
  AC50: 0.0125 µM (active)
[6]
  AC50: 1.3 µM (active)

## CC(=O)S[C@@H]1CC2=CC(=O)CC[C@]2(C)[C@H]2CC[C@@]3(C)[C@@H](CC[C@@]34CCC(=O)O4)[C@H]12
[2]
  AC50: 38.3 µM (active)

## CCCOC(=O)NCCCN(C)C
[9]
  outcome: inactive
[1]
  outcome: inactive
[5]
  outcome: inactive
[2]
  outcome: inactive
[6]
  outcome: inactive

## COC(=O)c1ccccc1S(=O)(=O)NC(=O)Nc1nc(OC(F)F)cc(OC(F)F)n1
[9]
  outcome: inactive
[7]
  outcome: inactive
[3]
  outcome: inactive
[4]
  AC50: 0.0569 µM (active)
[5]
  outcome: inactive
[2]
  AC50: 3.02 µM (active)

## CCOC(=O)C(C)Oc1ccc(Oc2cnc3cc(Cl)ccc3n2)cc1 (centres undefined)
[9]
  outcome: inactive
[1]
  outcome: inactive
[3]
  outcome: inactive
[2]
  AC50: 1.7 µM (active)
[6]
  outcome: inactive

## Cc1nn(C)c(Oc2ccccc2)c1C=NOCc1ccc(C(=O)OC(C)(C)C)cc1
[9]
  outcome: inactive
[1]
  outcome: inactive
[4]
  outcome: inactive
[2]
  AC50: 0.213 µM (active)
[6]
  outcome: inactive

## C#C[C@]1(O)CC[C@H]2[C@@H]3CCC4=CC(=O)CC[C@@H]4[C@H]3CC[C@@]21CC
[2]
  outcome: inactive

## O=C(O)c1ccccc1
[1]
  outcome: inactive
[8]
  outcome: inactive

## CC(=O)[C@H]1CC[C@H]2[C@@H]3CCC4=CC(=O)CC[C@]4(C)[C@H]3CC[C@]12C
[1]
  outcome: inactive
[2]
  AC50: 8.03 µM (active)

## CCC(O)=C1C(=O)CC(C(=O)O)CC1=O (centres undefined)
[9]
  outcome: inactive
[3]
  outcome: inactive
[5]
  outcome: inactive
[2]
  outcome: inactive

## CCCCC(CC)COC(=O)c1ccccc1C(=O)O (centres undefined)
[3]
  outcome: inactive
[5]
  outcome: inactive
[2]
  AC50: 0.608 µM (active)
[6]
  outcome: inactive
